# From the supplement of paper PMC10849652
# Targets with a hit are over-represented here; the source holds about 7,900 in all. About 0.6% of all pairs of compound and target were hits. A number with no mark means an inactive call.
# Tests used:
# Assay in all cases: log2 fold change, soluble protein after heating vs DMSO (PISA); higher = thermal stabilisation; K562 cells, 10 uM, 30 min; active = over 0.2 and 3.5 SD of the protein, either way, in both replicates (recomputed)
# saracatinib = compound: CN1CCN(CCOc2cc(OC3CCOCC3)c3c(Nc4c(Cl)ccc5c4OCO5)ncnc3c2)CC1 [saracatinib]
# In short: (§1)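 Values are thermal stability changes relative to control samples and are taken from duplicates. They are stated as log2 fold changes. Before quantification by TMTpro 16plex LC-MS/MS with equalised channel sums, K562 cells at 2×10^6 cells/mL were treated with 10 μM compound for 30 min, heated in aliquots for 3 min across 48°C-58°C, pooled, extracted in PBS with 0.5% NP-40 at 4°C, and centrifuged at 21,000xg for 90 min to give the soluble supernatant.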
# sotrastaurin = compound: CN1CCN(c2nc(C3=C(c4c[nH]c5ccccc45)C(=O)NC3=O)c3ccccc3n2)CC1 [sotrastaurin]
# In short: as §1
# alvocidib = compound: CN1CC[C@H](c2c(O)cc(O)c3c(=O)cc(-c4ccccc4Cl)oc23)[C@H](O)C1 [alvocidib]
# In short: as §1
# Tubastatin A = compound: CN1CCc2c(c3ccccc3n2Cc2ccc(C(=O)NO)cc2)C1 [Tubastatin A]
# In short: as §1
# [1] = compound: CNC(=O)C1=CC=CC=C1NC2=NC(=NC=C2Cl)NC3=C(C=C(C=C3)N4CCOCC4)OC
# In short: as §1
# defactinib = compound: CNC(=O)c1ccc(Nc2ncc(C(F)(F)F)c(NCc3nccnc3N(C)S(C)(=O)=O)n2)cc1 [defactinib]
# In short: as §1
# rucaparib = compound: CNCc1ccc(-c2[nH]c3cc(F)cc4c3c2CCNC4=O)cc1 [rucaparib]
# In short: as §1
# [2] = compound: CNc1nc(-c2ccc3c(N)n[nH]c3c2)cc(N2C[C@@H](C(=O)NC3CCCCC3)CC[C@H]2C)n1
# In short: as §1
# encorafenib = compound: COC(=O)N[C@@H](C)CNc1nccc(-c2cn(C(C)C)nc2-c2cc(Cl)cc(NS(C)(=O)=O)c2F)n1 [encorafenib]
# In short: as §1
# [3] = compound: COC(=O)[C@H](CCSC)NC(=O)C1=C(C=C(C=C1)NC[C@H](CS)N)C2=CC=CC=C2
# In short: as §1
# Sequence of UniProt Q9BUJ2 (Q9BUJ2 whole entry, looked up): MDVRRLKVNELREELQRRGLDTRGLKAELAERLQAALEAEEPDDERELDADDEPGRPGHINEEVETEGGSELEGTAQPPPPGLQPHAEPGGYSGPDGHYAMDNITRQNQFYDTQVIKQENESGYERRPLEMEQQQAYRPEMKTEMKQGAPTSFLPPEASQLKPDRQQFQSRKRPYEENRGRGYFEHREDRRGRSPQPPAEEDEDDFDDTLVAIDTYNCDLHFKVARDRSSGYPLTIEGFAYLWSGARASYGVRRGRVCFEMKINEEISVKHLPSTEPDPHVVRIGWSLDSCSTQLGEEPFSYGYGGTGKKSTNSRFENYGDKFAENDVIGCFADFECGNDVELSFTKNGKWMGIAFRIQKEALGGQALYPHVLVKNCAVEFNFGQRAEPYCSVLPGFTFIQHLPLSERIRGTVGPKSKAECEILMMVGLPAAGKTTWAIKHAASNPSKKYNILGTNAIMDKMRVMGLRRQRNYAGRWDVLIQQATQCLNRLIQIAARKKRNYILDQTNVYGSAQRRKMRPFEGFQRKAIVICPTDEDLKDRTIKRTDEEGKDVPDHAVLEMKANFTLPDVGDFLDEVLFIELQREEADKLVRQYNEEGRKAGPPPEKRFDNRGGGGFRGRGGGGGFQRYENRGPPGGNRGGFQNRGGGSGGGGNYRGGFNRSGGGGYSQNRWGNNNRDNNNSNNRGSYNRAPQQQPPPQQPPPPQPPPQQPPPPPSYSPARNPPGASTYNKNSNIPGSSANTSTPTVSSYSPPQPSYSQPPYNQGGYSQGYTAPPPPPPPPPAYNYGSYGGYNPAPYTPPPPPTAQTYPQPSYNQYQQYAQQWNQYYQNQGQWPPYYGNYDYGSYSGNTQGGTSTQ
# Sequence of UniProt Q8WXD5 (Q8WXD5 whole entry, looked up): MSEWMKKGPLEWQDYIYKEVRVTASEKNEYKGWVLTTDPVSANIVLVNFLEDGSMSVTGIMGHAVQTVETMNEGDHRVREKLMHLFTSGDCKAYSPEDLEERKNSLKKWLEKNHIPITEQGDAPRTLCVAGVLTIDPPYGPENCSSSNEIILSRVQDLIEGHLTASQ
# Sequence of UniProt Q9Y3I1 (Q9Y3I1 whole entry, looked up): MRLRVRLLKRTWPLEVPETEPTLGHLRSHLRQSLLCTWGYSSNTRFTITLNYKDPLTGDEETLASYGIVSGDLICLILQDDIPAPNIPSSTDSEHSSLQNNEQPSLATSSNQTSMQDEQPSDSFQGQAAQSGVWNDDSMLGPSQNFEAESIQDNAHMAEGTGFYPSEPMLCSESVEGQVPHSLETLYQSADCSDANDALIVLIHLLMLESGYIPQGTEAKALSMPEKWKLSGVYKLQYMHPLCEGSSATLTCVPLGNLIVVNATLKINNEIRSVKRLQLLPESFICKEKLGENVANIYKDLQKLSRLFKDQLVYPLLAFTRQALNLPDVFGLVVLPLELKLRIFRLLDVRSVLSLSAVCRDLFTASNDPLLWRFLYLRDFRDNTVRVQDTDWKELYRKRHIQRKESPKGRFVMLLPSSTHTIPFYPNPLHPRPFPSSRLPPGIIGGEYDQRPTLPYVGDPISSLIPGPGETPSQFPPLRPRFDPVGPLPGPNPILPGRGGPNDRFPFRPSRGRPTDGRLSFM
# Sequence of UniProt P54803 (P54803 whole entry, looked up): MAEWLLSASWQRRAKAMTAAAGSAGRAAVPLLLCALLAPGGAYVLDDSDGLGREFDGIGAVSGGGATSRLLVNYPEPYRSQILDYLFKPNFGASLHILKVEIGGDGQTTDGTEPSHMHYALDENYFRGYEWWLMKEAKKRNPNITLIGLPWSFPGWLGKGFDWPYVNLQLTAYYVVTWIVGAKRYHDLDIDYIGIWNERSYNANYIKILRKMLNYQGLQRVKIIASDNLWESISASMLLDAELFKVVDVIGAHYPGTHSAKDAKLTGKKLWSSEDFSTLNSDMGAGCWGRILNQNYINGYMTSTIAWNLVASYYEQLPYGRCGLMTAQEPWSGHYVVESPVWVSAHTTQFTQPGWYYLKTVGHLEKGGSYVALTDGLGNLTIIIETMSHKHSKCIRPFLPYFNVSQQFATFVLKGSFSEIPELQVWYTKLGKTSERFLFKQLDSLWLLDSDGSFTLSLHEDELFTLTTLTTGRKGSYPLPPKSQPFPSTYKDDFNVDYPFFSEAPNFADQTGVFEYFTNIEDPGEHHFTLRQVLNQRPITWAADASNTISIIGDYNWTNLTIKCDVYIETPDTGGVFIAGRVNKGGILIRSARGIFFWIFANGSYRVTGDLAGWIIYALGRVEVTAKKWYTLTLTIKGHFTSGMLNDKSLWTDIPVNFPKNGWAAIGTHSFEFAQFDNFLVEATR
# Sequence of UniProt Q5JWF2 (Q5JWF2 whole entry, looked up): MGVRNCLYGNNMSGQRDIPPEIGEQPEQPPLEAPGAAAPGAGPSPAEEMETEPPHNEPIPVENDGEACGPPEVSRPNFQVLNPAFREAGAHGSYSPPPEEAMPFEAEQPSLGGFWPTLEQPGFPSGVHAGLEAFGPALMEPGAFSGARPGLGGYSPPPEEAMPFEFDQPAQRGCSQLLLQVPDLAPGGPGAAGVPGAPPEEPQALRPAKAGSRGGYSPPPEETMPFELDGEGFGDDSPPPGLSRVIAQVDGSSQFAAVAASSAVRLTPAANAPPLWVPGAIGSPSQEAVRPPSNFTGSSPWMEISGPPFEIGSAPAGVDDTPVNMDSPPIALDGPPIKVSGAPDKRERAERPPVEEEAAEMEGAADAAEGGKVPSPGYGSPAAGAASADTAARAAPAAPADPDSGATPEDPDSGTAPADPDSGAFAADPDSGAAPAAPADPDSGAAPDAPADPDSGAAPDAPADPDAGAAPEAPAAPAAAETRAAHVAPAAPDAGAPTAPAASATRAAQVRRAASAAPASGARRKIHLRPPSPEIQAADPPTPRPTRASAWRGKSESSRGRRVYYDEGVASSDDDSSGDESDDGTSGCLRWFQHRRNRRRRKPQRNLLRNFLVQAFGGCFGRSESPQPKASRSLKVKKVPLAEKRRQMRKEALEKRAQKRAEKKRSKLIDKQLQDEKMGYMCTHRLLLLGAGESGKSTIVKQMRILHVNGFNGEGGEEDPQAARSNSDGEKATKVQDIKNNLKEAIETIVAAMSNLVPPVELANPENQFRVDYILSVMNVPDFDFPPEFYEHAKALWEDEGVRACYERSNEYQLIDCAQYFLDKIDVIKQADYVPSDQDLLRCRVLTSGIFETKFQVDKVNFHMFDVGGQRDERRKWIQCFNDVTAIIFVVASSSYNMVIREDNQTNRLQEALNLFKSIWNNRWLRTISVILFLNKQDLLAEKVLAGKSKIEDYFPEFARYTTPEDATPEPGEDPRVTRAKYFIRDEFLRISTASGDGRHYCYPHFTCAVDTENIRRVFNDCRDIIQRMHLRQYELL
# Sequence of UniProt Q86VS8 (Q86VS8 whole entry, looked up): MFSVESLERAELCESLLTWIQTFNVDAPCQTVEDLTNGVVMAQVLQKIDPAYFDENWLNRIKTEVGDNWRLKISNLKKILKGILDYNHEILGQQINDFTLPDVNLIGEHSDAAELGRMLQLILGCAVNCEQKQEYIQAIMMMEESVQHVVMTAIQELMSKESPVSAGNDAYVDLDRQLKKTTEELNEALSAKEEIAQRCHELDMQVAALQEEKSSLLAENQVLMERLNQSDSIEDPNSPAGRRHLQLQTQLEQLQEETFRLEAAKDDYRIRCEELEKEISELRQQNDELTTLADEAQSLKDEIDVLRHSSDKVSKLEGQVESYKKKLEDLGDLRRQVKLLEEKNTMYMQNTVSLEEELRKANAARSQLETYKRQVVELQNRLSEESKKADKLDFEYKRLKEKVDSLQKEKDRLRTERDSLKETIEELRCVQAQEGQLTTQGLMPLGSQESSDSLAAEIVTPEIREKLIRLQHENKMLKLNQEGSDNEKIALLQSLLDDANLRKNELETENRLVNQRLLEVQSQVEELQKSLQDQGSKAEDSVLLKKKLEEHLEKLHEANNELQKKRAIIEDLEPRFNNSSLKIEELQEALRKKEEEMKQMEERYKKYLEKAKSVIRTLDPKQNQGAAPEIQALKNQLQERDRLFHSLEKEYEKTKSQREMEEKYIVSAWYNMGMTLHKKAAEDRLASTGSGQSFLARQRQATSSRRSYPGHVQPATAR
# Sequence of UniProt P11142 (P11142 whole entry, looked up): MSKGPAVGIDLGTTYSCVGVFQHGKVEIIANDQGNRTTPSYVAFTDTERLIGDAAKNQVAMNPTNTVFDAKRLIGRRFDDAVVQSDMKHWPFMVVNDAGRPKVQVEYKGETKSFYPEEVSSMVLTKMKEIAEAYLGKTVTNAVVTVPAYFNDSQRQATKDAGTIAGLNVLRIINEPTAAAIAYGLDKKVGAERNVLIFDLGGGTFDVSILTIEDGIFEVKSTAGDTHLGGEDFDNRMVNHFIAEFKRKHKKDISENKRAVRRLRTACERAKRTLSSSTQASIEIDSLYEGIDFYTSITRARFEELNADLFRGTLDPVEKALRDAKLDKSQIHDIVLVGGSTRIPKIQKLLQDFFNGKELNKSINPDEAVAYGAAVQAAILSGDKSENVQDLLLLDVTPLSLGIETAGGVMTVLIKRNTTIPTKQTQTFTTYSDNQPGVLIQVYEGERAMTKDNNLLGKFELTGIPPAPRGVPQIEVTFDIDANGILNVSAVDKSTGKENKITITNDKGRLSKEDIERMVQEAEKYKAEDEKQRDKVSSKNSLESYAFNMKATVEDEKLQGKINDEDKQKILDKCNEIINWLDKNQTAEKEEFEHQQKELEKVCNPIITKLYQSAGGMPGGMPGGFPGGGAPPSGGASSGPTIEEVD
# Sequence of UniProt P78417 (P78417 whole entry, looked up): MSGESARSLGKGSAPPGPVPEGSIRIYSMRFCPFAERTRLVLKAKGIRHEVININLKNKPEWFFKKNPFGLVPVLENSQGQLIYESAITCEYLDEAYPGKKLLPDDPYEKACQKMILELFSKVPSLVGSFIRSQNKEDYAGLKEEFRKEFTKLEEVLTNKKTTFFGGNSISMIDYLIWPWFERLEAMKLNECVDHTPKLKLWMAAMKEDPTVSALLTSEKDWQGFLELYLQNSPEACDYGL
# Sequence of UniProt Q01628 (Q01628 whole entry, looked up): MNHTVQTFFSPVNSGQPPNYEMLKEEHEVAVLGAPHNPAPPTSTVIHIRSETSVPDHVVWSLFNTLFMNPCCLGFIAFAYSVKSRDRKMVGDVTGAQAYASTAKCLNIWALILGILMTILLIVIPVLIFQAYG
Target,log2 fold change (saracatinib),log2 fold change (sotrastaurin),log2 fold change (alvocidib),log2 fold change (Tubastatin A),log2 fold change [1],log2 fold change (defactinib),log2 fold change (rucaparib),log2 fold change [2],log2 fold change (encorafenib),log2 fold change [3]
HADHB (UniProt P55084),-0.111,0.011,-0.283,0.027,0.064,-0.18,0.131,0.62 (active),0.001,-0.223
GATD1 (UniProt Q8NB37),0.077,0.057,-0.084,0.06,-0.079,0.001,-0.004,-0.022,0,0.011
FDFT1 (UniProt P37268),0.071,0.604 (active),-0.033,0.012,-0.002,-0.02,0.004,-0.072,-0.032,-0.028
GSTO1 (UniProt P78417),0.027,0.094,-0.016,-0.021,-0.034,0.001,-0.09,-0.004,0.001,0
GNS (UniProt P15586),0.014,0.041,-0.022,-0.012,-0.007,-0.011,0,-0.034,0.009,-0.009
H1FX (UniProt Q92522),-0.054,-0.237,0.381,0.093,0.041,0.336,0.219,0.102,0.121,0.013
HNRNPUL1 (UniProt Q9BUJ2),-0.016,0.039,0.082,0,0.008,0.018,0.075,0.034,0.063,-0.011
IGF2BP2 (UniProt Q9Y6M1),-0.122,-0.035,0.209,0.168,0.044,0.147,0.446,0.145,0.106,-0.066
GNAI3 (UniProt P08754),0.063,-0.011,-0.02,0.046,0.093,-0.041,-0.009,0.025,-0.004,-0.003
FANCD2 isoform 1 (UniProt Q9BXW9),-0.038,0.017,-0.102,-0.053,-0.126,-0.145,0.051,0.028,0.009,-0.029
GEMIN6 (UniProt Q8WXD5),0.063,0.002,-0.028,0.072,0.013,-0.061,0.069,-0.028,-0.04,-0.112
HADHA (UniProt P40939),-0.102,0.032,-0.238,0.05,0.044,-0.19,0.177,0.595 (active),-0.024,-0.191
GLB1 (UniProt P16278),-0.011,0.059,-0.018,-0.032,0.034,0.004,0,0.002,0.003,0.036
FBXO7 (UniProt Q9Y3I1),-0.003,0.052,-0.069,0.019,0.012,-0.025,0.068,0.028,-0.009,-0.029
HECTD1 (UniProt Q9ULT8),-0.184,-0.066,0.111,0.071,0.033,-0.026,0.056,-0.001,-0.154,-0.018
GNAS (UniProt Q5JWF2),-0.023,0.036,0.025,0.011,-0.004,0.012,0.029,0.069,0.021,-0.041
IFITM3 (UniProt Q01628),-0.022,0.035,-0.011,0.241,0.044,-0.165,0.093,0.03,0.1,0.008
GCC2 (UniProt Q8IWJ2),-0.051,-0.077,0.117,0.053,0.061,0.026,0.175,0.031,0.136,-0.049
HOOK3 (UniProt Q86VS8),-0.016,-0.166,0.003,-0.019,0.013,-0.005,-0.063,-0.008,0.022,-0.007
GAGE12F (UniProt P0CL80),0.007,0.053,0.052,0.009,-0.081,0.095,0.033,-0.051,-0.031,-0.02
HOMER1 (UniProt Q86YM7),0.032,0.045,-0.047,-0.084,0.021,0.015,0.021,0.007,0.04,-0.047
GLUD1 (UniProt P00367),0.161,0.14,-0.002,-0.04,0.096,0.041,-0.099,0.089,-0.056,0.002
FUT8 (UniProt Q9BYC5),-0.095,-0.049,0.055,0.02,0.023,0.049,-0.037,0.017,0.018,0.506 (active)
GUSB (UniProt P08236),0.03,-0.004,0.021,-0.054,0.045,-0.055,0.048,-0.039,0.128,0.029
HSPA8 (UniProt P11142),0.067,0.007,0.01,-0.019,0.139,0.006,-0.029,-0.002,-0.009,0.042
FNTA (UniProt P49354),0.084,0.141,-0.006,-0.068,-0.028,0.019,-0.243,-0.016,-0.239,0.561 (active)
HAUS4 (UniProt Q9H6D7),0.466,-0.194,0.035,0.044,0.195,0.019,0.337,0.044,0.194,-0.03
HNRNPH1 (UniProt P31943),-0.018,-0.157,-0.163,0.076,-0.065,-0.278,0.08,0.058,0.114,-0.047
GALC (UniProt P54803),0.033,0.047,-0.03,-0.028,-0.003,0.017,-0.091,-0.015,0.024,-0.005
HNRNPC isoform 2 (UniProt P07910),-0.067,-0.035,0.04,0.219,0.033,0.054,0.392,0.115,0.148,0.071
